TRHR enhancer = qHTS for Small Molecule Agonists and Allosteric Enhancers of Human TRH Receptor: Primary Screen for Enhancers; Thyrotropin-releasing hormone receptor (Homo sapiens), P34981; TRHR cells, fluo-8 calcium fluorescence, EC20 TRH enhancement; enhancement, % at 2 µM; 0.66% of 360,000 active; AID 493056, 2011; in the data active means enhancement above about 30%; further: 0% is about no effect
Target sequence (P34981 whole entry, looked up): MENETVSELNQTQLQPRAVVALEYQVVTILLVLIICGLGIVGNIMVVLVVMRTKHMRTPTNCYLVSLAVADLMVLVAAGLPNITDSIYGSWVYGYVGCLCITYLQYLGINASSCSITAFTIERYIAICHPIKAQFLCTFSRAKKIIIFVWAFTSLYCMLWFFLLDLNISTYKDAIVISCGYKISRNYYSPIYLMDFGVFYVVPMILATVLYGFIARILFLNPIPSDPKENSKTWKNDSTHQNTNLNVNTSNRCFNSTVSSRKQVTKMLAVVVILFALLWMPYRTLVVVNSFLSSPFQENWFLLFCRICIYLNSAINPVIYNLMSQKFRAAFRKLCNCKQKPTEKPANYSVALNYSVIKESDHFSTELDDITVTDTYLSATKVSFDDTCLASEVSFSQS
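Enhancer read-out: after compound pinning and an initial kinetic agonist-mode read, an EC20 of TRH (10 nM final) was injected and fluo-8 calcium signal (Ex 480/Em 530) followed at 1 s/cycle for 100 cycles in TRHR-expressing cells.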
D1 potentiator = Potentiators of Human D1 Dopamine Receptor: qHTS; HEK293 TREx D1 cells, calcium flux, dopamine EC20 potentiation; potentiation, % at 10 µM; 0.036% of 360,000 active; AID 504651, 2011; in the data active means potentiation above about 30%; further: 0% is about no effect
D1 ag = Allosteric Agonists of the Human D1 Dopamine Receptor: qHTS; HEK293 T-REx D1 cells, calcium flux, agonist mode; 1% of 360,000 active; AID 504660, 2011; activation, % at 2 µM; D(1A) dopamine receptor (Homo sapiens), P21728; further: 0% is about no effect
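Inducible HEK293 T-REx D1 cells, force-coupled to calcium signalling, were plated at 4000 cells/well with tetracycline and held overnight at 30 C. After no-wash calcium dye loading, compound-evoked calcium rise over 180 s flagged agonists.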
D1 antag = Antagonist of Human D 1 Dopamine Receptor: qHTS; HEK293 TREx D1 cells, calcium flux, dopamine EC80; hits give low values; activity change, negative = inhibition, % at 10 µM; 3.2% of 360,000 active; in the data active means activity change below about -30%; further: on the % scale 0 is the no-effect control and ±100 the full control effect
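Allosteric or orthosteric antagonism assessed as attenuation of the calcium response to EC80 dopamine, added 180 s after compound, in induced HEK293 Trex D1 cells loaded with no-wash calcium dye.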
TRHR ag = qHTS for Small Molecule Agonists and Allosteric Enhancers of Human TRH Receptor: Primary Screen for Agonists; Thyrotropin-releasing hormone receptor (Homo sapiens), P34981; TRHR cells, calcium flux fluo-8, FDSS agonist mode; activation, % at 2 µM; 0.18% of 360,000 active; AID 493084, 2011; further: 0% is about no effect
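Agonist-mode FDSS calcium read (Ex 480/Em 530, 1 s cycles) in 1536-well TRHR cells with fluo-8 dye, after 10-cycle baseline and 23 nL compound addition; TRH at EC20 (10 nM final) added afterwards for the enhancer phase.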
* hit, by the source's call; / = no result given; ! = a repeat was not active. The list is not random: actives were taken first. Their share in the collection is about 4.6%. Unless noted, no stated cut-off is given here; in the data, active means activation above about 30%; inactive means the rest.

SMILES	TRHR enhancer	D1 potentiator	D1 ag	D1 antag	TRHR ag
Cc1cc(NC(=O)CCC(=O)N(Cc2ccco2)C(C(=O)NC2CCCCC2)c2cccs2)no1 (stereo unspecified)	-2	0	3	4	-1
CCN1C(=NCC(C)C)N[C@@H](c2cccc(F)c2)C(C(=O)OC)=C1C	-12	-2	6	-33*!	1
CC(=O)Nc1cccc(NC(=O)Nc2cccc(F)c2)c1	2	2	3	-8	1
Clc1ccc(Cn2c(/C=C/c3ccco3)nc3ccccc32)cc1	-3	-6	3	-9	0
CC(=O)n1c(C=Nc2ccc(Cl)cc2)c(O)c2ccccc21	9	1	39*	2	-4
Cc1ccc(C2CC(=O)Oc3cc(O)ccc32)cc1 (stereo unspecified)	1	-5	5	-30*	3
COc1cc(NC(=O)Cn2ccc3ccccc3c2=O)cc(OC)c1OC	6	-2	0	14	0
CCOc1cc(CNCc2cccs2)ccc1OCC(=O)NC(C)(C)C	2	-3	16	-7	1
CC(C)Oc1ccc(CNC(=O)c2ccc(CS(=O)c3cccc(Cl)c3)o2)cc1 (stereo unspecified)	-3	-6	4	-1	-1
CCOC(=O)c1c(C)[nH]c(C)c1S(=O)(=O)N(C)CC(=O)Nc1cc(C)ccc1OC	-2	-7	0	-40*	-1
Cc1nn(C(C)C(=O)NCCN2CCCCCC2)c(=O)c2nn(-c3ccccc3)c(C)c12 (stereo unspecified)	30*	6	0	16	0
c1ccc(CCNCCOc2ccccc2)cc1	16	-11	1	-53*	0
CN(C)S(=O)(=O)c1ccc2nc(NC(=O)c3cccnc3)sc2c1	-5	-2	2	5	0
Cc1ccc(NC(=O)c2ccc3c(=O)n4c(nc3c2)CCCCC4)cc1F	-2	/	14	-24	0
Cc1ccc(S(=O)(=O)NCC(=O)NC2CCCC2)cc1	-1	-4	-1	8	0
CC(=O)N1CCc2c(sc3c2c(=O)n(-c2cc(Cl)ccc2C)c(=O)n3C)C1	14	-2	7	-6	0
O=C(C1CCC1)N1CCc2cc(S(=O)(=O)NCCc3ccccc3)ccc21	1	1	12	-14	-2
O=C(Nc1nnc(-c2ccccc2)o1)c1nc2ccccc2s1	-8	-13	164*	-25	31*
OCCNc1ncnc2c1c(-c1ccccc1)c(-c1ccccc1)n2Cc1ccco1	6	-4	3	-2	0
CCOC(=O)c1cnc2c(C#N)cnn2c1N	36*	-3	2	5	0
CCCOc1ccc(CNC(=O)CN2C(=O)c3cccnc3Oc3ccc(C)cc32)cc1	9	4	-1	8	-1
O=c1[nH]c2ccc(S(=O)(=O)N3CCN(S(=O)(=O)c4c(F)cccc4F)CC3)cc2[nH]c1=O	-6	-7	2	5	0
CCCc1cc(=O)[nH]c(SCC(=O)N2CC3(C)CC2CC(C)(C)C3)n1 (stereo unspecified)	-3	/	2	-47*	0
O=C(NC1CCN(C(=O)Nc2ccc(F)cc2)CC1)c1ccc(F)cc1	39*	-1	5	-22	-1
Cc1ccc(Cc2nc3ccccc3nc2SCC(=O)N2CCCCC2)cc1	0	-2	5	9	0
SMILES	TRHR enhancer	D1 potentiator	D1 ag	D1 antag	TRHR ag
CCc1ccc(-c2ccc3nnc(SC)n3n2)cc1	4	-5	4	4	0
CC(=O)c1ccc(NC(=O)CN2C(=O)COc3ccc(Cl)cc32)cc1	-1	-3	5	1	1
CC1=NN(c2ccc(Cl)cc2)C(=O)C1	-2	3	6	18	1
Cc1ccc(-c2nnc(Nc3ccc(F)cc3)c3ccccc23)cc1S(=O)(=O)NC(C)C	7	-3	-1	-34*	0
CN(C)c1ccc(-n2cccc2/C=C/[N+](=O)[O-])cc1	-11	-13	3	-22	2
C/C(=N\NC(=O)c1ccc(O)cc1)c1ccc(N2CCOCC2)cc1	0	-5	2	-22	0
C=CCc1ccccc1OCC(O)CN1CCN(c2ccccc2)CC1 (stereo unspecified)	5	0	-3	-39*	-2
COC(=O)c1ccc(NC(=O)CC2Nc3cc(C)c(C)cc3NC2=O)cc1 (stereo unspecified)	-1	-2	13	-15	3
CCOC(=O)c1ccc(NC(=O)Nc2cc(C)on2)cc1	3	-4	27	-32*	-1
COc1ccc2c(C)c(CCC(=O)NCc3ccc(C)cc3)c(=O)oc2c1	0	2	-3	1	0
CCc1ccc(NC(=O)CSc2ncc(S(=O)(=O)c3cc(C)ccc3C)c(=O)[nH]2)cc1	1	0	1	-9	0
CCc1nn(C(CC)C(=O)NCc2ccc(F)cc2)c(=O)c2cc3occc3n12 (stereo unspecified)	-4	-2	-1	-16	-2
COc1ccc(-c2cc3cccc(OC)c3oc2=O)cc1	-2	2	1	-3	-1
O=C(COC(=O)/C=C/c1cccs1)Nc1ccc2ccccc2c1	3	-3	1	-35*	1
N#CC(C#N)=C1C=CC=CN1/C(=C\c1ccco1)C(=O)c1ccc(Br)cc1	3	-11	5	-48*	0
CCN(CC)c1ccc(NS(=O)(=O)c2cc3[nH]c(=O)c(=O)[nH]c3cc2C)c(C)c1	4	-2	1	-38*	0
CC(=O)Nc1ccc(N2CCc3c(C)c(C#N)c4nc5ccccc5n4c32)cc1	-1	1	47*	5	20
O=C(Nc1ncc(S(=O)(=O)c2ccc([N+](=O)[O-])cc2)s1)c1ccccc1F	4	8	38*	-12	8
Cc1nc2ccccc2c2nc(N)nn12	-8	-10	0	-56*	-2
N#Cc1c(C(F)(F)F)cc(-c2cccs2)nc1SCC(=O)Nc1cccc(Cl)c1	14	-4	47*	14	28
